# Compounds without any hit were thinned out: in the full panel of roughly 83,000, 20% have a hit.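 Cells were grown in 96-well plates and exposed to the test compound at a single concentration for 48 hours; results are reported as percent growth, with values below 10 considered active.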 A number with no mark means an inactive call. Calls of active or inactive are those of the source.
# System: OVCAR-5 ovarian
# Experiment: NCI-60 one-dose screen, 48 h (100 = growth as untreated, 0 = no growth, -100 = all killed)
# Conditions: 10 µM unless noted
row,Compound,growth
1,O=S(=O)(NCCCNc1nccc(-n2ccc3cccnc32)n1)c1cccc(C(F)(F)F)c1,101%
2,CC(C)(C)n1cc(-c2ccnc(NCCNS(=O)(=O)c3ccc(F)cc3)c2)c(-c2cccc(O)c2)n1,68.6%
3,Cc1ccc(-c2cc3nc(C(Cl)Cl)nc(-c4ccccc4C)n3n2)cc1,92.7%
4,O=C(NNC(=O)N1c2ccccc2C=Cc2ccccc21)c1ccc2ccccc2c1,91.3%
5,CN(C[C@H]1Cc2c(cccc2N2CCN(Cc3ccccn3)CC2)CN1)[C@H]1CCCc2cccnc21,71%
6,CCCCCCCCC(C)OC(=O)c1nn(C(C)=O)c2ccccc12 (stereo not drawn),104%
7,OC(c1cc2cc(Br)ccc2c2cc(Br)ccc12)C1CCCCN1 (stereo not drawn),-76.5% (active)
8,O=C(NS(=O)(=O)c1ccc2ccccc2c1)n1cc(-c2ccncc2)c(-c2ccc(Cl)c(O)c2)n1,89.8%
9,Cc1cc(N)n(S(=O)(=O)c2oc(-c3ccccc3)nc2C#N)n1,109%
10,O=[N+]([O-])c1ccc(C(c2ccccc2)c2ccccc2)cc1,96.6%
11,CN(C)c1oc(C2OC2c2ccccc2)nc1C#N (stereo not drawn),89.6%
12,Cc1ccc(S(=O)(=O)NC(=O)n2cc(-c3ccncc3)c(-c3ccc(Cl)c(O)c3)n2)cc1,114%
13,CN(CCCCN(C[C@H]1Cc2ncccc2CN1)[C@H]1CCCc2cccnc21)C1CCC(F)(F)CC1,79%
14,Cc1cc(C2(c3cc(C)c(O)cc3C)OS(=O)(=O)c3ccccc32)c(C)cc1O,111%
15,CC1CN(c2oc(-c3ccccc3)nc2C#N)CC(C)O1 (stereo not drawn),102%
16,NC(=O)CCCN1C/C(=C\c2ccccc2)C(=O)c2ccccc21,101%
17,Cc1ccc(S(=O)(=O)NCCCNc2cc(-c3cn(C(C)(C)C)nc3-c3cccc(O)c3)ccn2)cc1,78.5%
18,Cc1nc2ncccc2nc1Nc1ccc(S(=O)(=O)Nc2ccccn2)cc1,103%
19,COc1ccc(NC(=O)c2c(Nc3ccc(OC)cc3OC)n[nH]c2N)c(OC)c1,96.3%
20,CCOC(=O)c1cn2c3c(cc(C)cc3c1=O)C(=O)/C(=C/c1ccccc1)C2,90%

row,Compound,growth
1,N=c1ccc2nc3ccc(N)cc3sc-2c1,48.1%
2,CC12CCC3C4(C)COC(c5ccccc5Cl)OC4CCC3(C)C1CC(C1=CCOC1=O)O2 (stereo not drawn),91.3%
3,C=C1CCC2C(C)(CO)C(O)CCC2(C)C1CC(NCc1ccccc1)C1=CCOC1=O (stereo not drawn),94.3%
4,c1cc(C2=N[C@@H]3c4ccccc4C[C@@H]3O2)nc(C2=N[C@@H]3c4ccccc4C[C@@H]3O2)c1,98.3%
5,COC1=C(OC)C(=O)C(CCCCCCCCCC[P+](c2ccccc2)(c2ccccc2)c2ccccc2)=C(C)C1=O,3.19% (active)
6,COc1ccc(-c2cc(-c3ccccc3)nc(SCCCC(=O)NO)n2)cc1OC,11%
7,N=C(N)c1ccc(-c2cc(Cl)cc(Cl)c2)cn1,89.4%
8,Nc1cccc(-c2nc3sccn3c2-c2ccnc(NCCNS(=O)(=O)c3ccc(C(F)(F)F)cc3)n2)c1,90.5%
9,C=C1CCC2C(C)(CO)C(O)CCC2(C)C1C/C=C1/C(=O)OCC1O/C=C/c1ccccc1 (stereo not drawn),93.5%
10,CCN(CC)CCC(CNc1ccnc2cc(Cl)ccc12)c1ccccc1 (stereo not drawn),87.9%
11,COc1ccc(-c2ccc(-c3ccc(C(=N)N)cn3)s2)cc1OC,103%
12,Cn1cnc2c(N3CCN(C(=O)OCc4ccc5c(Cl)cc(Cl)c(O)c5n4)CC3)nc(Cl)nc21,90.5%
13,C=C1CCC2C(C)(CO)C(O)CCC2(C)C1C/C=C1/C(=O)OCC1Oc1ccccc1C (stereo not drawn),91.8%
14,COc1ccc(S(=O)(=O)NCCCNc2nccc(-n3ccc4cccnc43)n2)cc1,100%
15,CCN(CC)CCC(CNc1ccnc2cc(Cl)ccc12)c1ccc(Cl)cc1 (stereo not drawn),22%
16,N=C(N)c1ccc(-c2ccc(-c3ccc(-c4cccs4)s3)s2)cc1,97.8%
17,COc1ccc(Nc2nn3c(C)cc(C)nc3c2C(=O)Nc2ccc(C)cc2)c(OC)c1,82.9%
18,CCCCCCN1CSC(=S)N(CCCCCC)C1,112%
19,O=C(NS(=O)(=O)c1ccccc1)n1cc(-c2ccncc2)c(-c2ccc(Cl)c(O)c2)n1,116%

# System: OVCAR-4 ovarian
# Experiment: as above
# Conditions: 10 µM unless noted
row,Compound,growth
1,O=S(=O)(NCCCNc1nccc(-n2ccc3cccnc32)n1)c1cccc(C(F)(F)F)c1,101%
2,CC(C)(C)n1cc(-c2ccnc(NCCNS(=O)(=O)c3ccc(F)cc3)c2)c(-c2cccc(O)c2)n1,56.2%
3,Cc1ccc(-c2cc3nc(C(Cl)Cl)nc(-c4ccccc4C)n3n2)cc1,74.9%
4,O=C(NNC(=O)N1c2ccccc2C=Cc2ccccc21)c1ccc2ccccc2c1,91.8%
5,CN(C[C@H]1Cc2c(cccc2N2CCN(Cc3ccccn3)CC2)CN1)[C@H]1CCCc2cccnc21,72.6%
6,CCCCCCCCC(C)OC(=O)c1nn(C(C)=O)c2ccccc12 (stereo not drawn),99.1%
7,Cc1cc(N)n(S(=O)(=O)c2oc(-c3ccccc3)nc2C#N)n1,106%
8,CN(C)c1oc(C2OC2c2ccccc2)nc1C#N (stereo not drawn),109%
9,CN(CCCCN(C[C@H]1Cc2ncccc2CN1)[C@H]1CCCc2cccnc21)C1CCC(F)(F)CC1,108%
10,CC1CN(c2oc(-c3ccccc3)nc2C#N)CC(C)O1 (stereo not drawn),99.4%
11,NC(=O)CCCN1C/C(=C\c2ccccc2)C(=O)c2ccccc21,98.9%
12,Cc1ccc(S(=O)(=O)NCCCNc2cc(-c3cn(C(C)(C)C)nc3-c3cccc(O)c3)ccn2)cc1,56%
13,Cc1nc2ncccc2nc1Nc1ccc(S(=O)(=O)Nc2ccccn2)cc1,102%
14,COc1ccc(NC(=O)c2c(Nc3ccc(OC)cc3OC)n[nH]c2N)c(OC)c1,102%
15,CCOC(=O)c1cn2c3c(cc(C)cc3c1=O)C(=O)/C(=C/c1ccccc1)C2,88.1%
16,CC12CCC3C4(C)COC(c5ccccc5Cl)OC4CCC3(C)C1CC(C1=CCOC1=O)O2 (stereo not drawn),31.2%
17,C=C1CCC2C(C)(CO)C(O)CCC2(C)C1CC(NCc1ccccc1)C1=CCOC1=O (stereo not drawn),97.8%
18,c1cc(C2=N[C@@H]3c4ccccc4C[C@@H]3O2)nc(C2=N[C@@H]3c4ccccc4C[C@@H]3O2)c1,99.6%
19,COC1=C(OC)C(=O)C(CCCCCCCCCC[P+](c2ccccc2)(c2ccccc2)c2ccccc2)=C(C)C1=O,2.19% (active)
20,COc1ccc(-c2cc(-c3ccccc3)nc(SCCCC(=O)NO)n2)cc1OC,6.41% (active)
21,N=C(N)c1ccc(-c2cc(Cl)cc(Cl)c2)cn1,97.1%
22,Nc1cccc(-c2nc3sccn3c2-c2ccnc(NCCNS(=O)(=O)c3ccc(C(F)(F)F)cc3)n2)c1,43.2%
23,C=C1CCC2C(C)(CO)C(O)CCC2(C)C1C/C=C1/C(=O)OCC1O/C=C/c1ccccc1 (stereo not drawn),62.7%
24,COc1ccc(-c2ccc(-c3ccc(C(=N)N)cn3)s2)cc1OC,96.1%
25,Cn1cnc2c(N3CCN(C(=O)OCc4ccc5c(Cl)cc(Cl)c(O)c5n4)CC3)nc(Cl)nc21,32.7%
26,C=C1CCC2C(C)(CO)C(O)CCC2(C)C1C/C=C1/C(=O)OCC1Oc1ccccc1C (stereo not drawn),74.8%
27,COc1ccc(S(=O)(=O)NCCCNc2nccc(-n3ccc4cccnc43)n2)cc1,81.5%
28,N=C(N)c1ccc(-c2ccc(-c3ccc(-c4cccs4)s3)s2)cc1,90.7%
29,COc1ccc(Nc2nn3c(C)cc(C)nc3c2C(=O)Nc2ccc(C)cc2)c(OC)c1,102%

# Reference: PubChem BioAssay (NCI)
